Assay results from publication PMC7862700, “An all-to-all approach to the identification of sequence-specific readers for epigenetic DNA modifications on cytosine”.

Experiments:
Test in all cases: DAPPL (digital affinity profiling via proximity ligation, sequencing); 10 mM Tris-HCl pH 7.5, 50 mM NaCl, 1 mM DTT, 4% glycerol, room temperature, 30 min; GST-TFs on glutathione beads, 16-mer random dsDNA library, 0.1% formaldehyde crosslink after washing; high values mean tight binding
FLI1 = target: T1, FLI1 (Homo sapiens, UniProt Q01543 1-452); details: protein: recombinant; tags: N-terminal GST; dsDNA, one strand shown
T1 sequence: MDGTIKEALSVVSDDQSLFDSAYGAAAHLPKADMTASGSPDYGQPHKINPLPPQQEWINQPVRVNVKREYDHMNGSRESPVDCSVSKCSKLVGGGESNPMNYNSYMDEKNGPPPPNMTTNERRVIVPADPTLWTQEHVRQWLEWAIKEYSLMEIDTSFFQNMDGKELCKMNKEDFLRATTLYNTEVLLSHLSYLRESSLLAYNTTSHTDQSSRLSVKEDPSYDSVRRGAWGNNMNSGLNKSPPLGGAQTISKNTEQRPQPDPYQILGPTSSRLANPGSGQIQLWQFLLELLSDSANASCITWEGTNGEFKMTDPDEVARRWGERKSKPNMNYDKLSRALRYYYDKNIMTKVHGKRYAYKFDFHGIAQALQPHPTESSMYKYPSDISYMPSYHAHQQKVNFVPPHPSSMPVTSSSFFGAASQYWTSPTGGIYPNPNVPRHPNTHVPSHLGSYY
Summary of the method: (§1)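 After expression in yeast as GST fusions, human transcription factors were bound to glutathione beads, DNA-barcoded and mixed with a tag-only sample. The pools were incubated with 200 nmole of a 16-mer random double-stranded DNA library in Tris/NaCl/DTT/glycerol buffer (30 min, room temperature), washed and crosslinked with 0.1% formaldehyde. Proximity ligation with BsaI/T4 ligase ran for 1 h at 37 °C, before PCR amplification and sequencing on an Illumina NextSeq500. Binding signal is a hexamer's read frequency for a factor divided by its frequency for the tag-only sample.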

ELK1 = target: T2, ELK1 (Homo sapiens, UniProt P19419 1-428); details: protein: recombinant; tags: N-terminal GST; dsDNA, one strand shown
T2 sequence: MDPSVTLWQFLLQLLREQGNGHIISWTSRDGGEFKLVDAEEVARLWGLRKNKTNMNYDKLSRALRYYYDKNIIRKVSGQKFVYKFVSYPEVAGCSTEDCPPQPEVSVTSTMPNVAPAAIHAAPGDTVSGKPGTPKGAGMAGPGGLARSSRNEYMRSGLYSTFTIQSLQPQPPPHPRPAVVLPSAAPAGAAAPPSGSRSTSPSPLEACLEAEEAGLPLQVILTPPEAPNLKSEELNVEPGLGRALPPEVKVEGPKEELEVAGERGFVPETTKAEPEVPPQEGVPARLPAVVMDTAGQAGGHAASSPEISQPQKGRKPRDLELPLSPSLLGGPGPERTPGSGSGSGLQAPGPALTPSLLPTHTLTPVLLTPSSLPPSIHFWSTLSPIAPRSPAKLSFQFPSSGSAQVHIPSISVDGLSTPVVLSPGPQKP
Summary of the method: as §1

GABPA = target: T3, GABPA (Homo sapiens, UniProt Q06546 1-454); details: protein: recombinant; tags: N-terminal GST; dsDNA, one strand shown
T3 sequence: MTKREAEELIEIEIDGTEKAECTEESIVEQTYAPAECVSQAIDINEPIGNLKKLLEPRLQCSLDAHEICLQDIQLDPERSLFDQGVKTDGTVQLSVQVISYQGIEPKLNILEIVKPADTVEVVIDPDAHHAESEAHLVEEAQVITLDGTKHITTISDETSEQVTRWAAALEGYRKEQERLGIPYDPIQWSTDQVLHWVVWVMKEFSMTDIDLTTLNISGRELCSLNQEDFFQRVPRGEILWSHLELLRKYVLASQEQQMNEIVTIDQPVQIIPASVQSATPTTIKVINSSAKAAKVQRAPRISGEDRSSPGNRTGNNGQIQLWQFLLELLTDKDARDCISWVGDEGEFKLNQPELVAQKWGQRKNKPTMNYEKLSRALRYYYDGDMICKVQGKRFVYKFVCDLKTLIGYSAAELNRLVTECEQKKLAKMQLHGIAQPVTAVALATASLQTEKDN
Summary of the method: as §1

ELF1 = ELF1 (Homo sapiens, UniProt P32519 1-619); details: protein: recombinant; tags: N-terminal GST; dsDNA, one strand shown
ELF1, sequence (P32519 whole entry): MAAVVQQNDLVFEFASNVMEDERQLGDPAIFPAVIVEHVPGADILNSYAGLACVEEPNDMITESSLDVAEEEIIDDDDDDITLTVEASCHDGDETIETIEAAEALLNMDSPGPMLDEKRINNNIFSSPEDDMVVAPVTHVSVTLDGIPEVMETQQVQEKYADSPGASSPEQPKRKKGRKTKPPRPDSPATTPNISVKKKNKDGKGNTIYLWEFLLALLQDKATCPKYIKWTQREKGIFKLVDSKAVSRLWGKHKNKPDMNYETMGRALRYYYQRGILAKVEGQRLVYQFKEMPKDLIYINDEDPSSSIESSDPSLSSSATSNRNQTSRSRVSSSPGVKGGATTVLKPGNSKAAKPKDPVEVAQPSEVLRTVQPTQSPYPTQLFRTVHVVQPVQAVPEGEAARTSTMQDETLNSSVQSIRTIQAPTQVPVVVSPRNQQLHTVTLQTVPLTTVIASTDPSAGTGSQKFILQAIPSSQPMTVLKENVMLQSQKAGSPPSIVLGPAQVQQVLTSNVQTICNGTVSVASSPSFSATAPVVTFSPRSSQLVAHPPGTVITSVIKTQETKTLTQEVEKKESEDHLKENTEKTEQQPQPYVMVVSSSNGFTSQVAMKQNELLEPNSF
Summary of the method: as §1

SPIB = SPIB (Homo sapiens, UniProt Q01892 1-262); details: protein: recombinant; tags: N-terminal GST; dsDNA, one strand shown
SPIB, sequence (Q01892 whole entry): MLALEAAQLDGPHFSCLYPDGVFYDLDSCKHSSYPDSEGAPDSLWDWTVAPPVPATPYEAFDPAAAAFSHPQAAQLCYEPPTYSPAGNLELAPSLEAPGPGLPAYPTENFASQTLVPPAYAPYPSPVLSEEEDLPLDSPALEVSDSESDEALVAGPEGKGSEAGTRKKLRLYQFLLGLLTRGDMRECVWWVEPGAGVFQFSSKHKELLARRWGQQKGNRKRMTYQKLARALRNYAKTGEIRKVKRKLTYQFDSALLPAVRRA
Summary of the method: as §1

FEV = target: T4, FEV (Homo sapiens, UniProt Q99581 1-238); details: protein: recombinant; tags: N-terminal GST; dsDNA, one strand shown
T4 sequence: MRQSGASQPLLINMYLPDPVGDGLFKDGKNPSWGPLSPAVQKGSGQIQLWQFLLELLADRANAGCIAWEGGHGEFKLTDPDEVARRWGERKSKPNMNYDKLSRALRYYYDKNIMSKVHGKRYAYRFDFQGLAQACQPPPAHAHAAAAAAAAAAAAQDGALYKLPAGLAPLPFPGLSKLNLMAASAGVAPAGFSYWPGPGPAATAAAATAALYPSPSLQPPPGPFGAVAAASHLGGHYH
Summary of the method: as §1

ETV5 = ETV5 (Homo sapiens, UniProt P41161 1-510); details: protein: recombinant; tags: N-terminal GST; dsDNA, one strand shown
ETV5, sequence (P41161 whole entry): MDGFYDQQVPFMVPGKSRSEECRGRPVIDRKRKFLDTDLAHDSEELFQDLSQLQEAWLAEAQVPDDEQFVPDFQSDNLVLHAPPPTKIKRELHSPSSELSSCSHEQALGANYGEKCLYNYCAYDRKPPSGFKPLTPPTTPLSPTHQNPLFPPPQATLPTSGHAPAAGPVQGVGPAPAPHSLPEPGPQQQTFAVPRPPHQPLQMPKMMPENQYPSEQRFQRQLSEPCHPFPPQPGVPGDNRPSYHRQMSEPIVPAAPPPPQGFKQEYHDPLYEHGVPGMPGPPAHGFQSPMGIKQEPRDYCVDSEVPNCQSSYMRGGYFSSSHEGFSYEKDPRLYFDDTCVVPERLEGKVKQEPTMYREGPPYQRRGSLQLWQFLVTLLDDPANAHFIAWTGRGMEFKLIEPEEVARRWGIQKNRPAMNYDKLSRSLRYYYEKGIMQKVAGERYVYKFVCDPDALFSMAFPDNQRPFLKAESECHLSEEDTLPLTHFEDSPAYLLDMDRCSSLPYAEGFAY
Summary of the method: as §1

HSF1 = HSF1 (Homo sapiens, UniProt Q00613 1-529); details: protein: recombinant; tags: N-terminal GST; chain copies: 3; dsDNA, one strand shown
HSF1, sequence (Q00613 whole entry): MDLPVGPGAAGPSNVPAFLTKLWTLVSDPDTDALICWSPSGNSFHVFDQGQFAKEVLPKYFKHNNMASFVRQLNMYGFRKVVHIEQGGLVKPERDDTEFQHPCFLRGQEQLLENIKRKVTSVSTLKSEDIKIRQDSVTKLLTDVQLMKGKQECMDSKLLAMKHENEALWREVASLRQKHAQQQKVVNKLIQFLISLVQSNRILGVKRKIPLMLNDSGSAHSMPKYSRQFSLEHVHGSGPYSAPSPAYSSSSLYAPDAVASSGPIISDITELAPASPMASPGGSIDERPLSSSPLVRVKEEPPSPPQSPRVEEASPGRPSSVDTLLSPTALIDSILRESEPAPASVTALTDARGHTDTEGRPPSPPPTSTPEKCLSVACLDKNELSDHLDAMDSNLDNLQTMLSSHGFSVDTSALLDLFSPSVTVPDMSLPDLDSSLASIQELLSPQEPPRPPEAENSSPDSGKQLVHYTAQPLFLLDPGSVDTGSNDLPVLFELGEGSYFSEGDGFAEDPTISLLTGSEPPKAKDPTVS
Summary of the method: as §1

SPIC = target: T5, SPIC (Homo sapiens, UniProt Q8N5J4 1-248); details: protein: recombinant; tags: N-terminal GST; dsDNA, one strand shown
T5 sequence: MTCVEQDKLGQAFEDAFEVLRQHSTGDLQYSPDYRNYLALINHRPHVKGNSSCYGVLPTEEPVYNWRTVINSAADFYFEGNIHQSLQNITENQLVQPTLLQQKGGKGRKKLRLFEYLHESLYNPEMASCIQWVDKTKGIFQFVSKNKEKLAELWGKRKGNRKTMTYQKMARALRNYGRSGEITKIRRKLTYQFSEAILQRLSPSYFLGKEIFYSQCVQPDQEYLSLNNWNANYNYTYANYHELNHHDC
Summary of the method: as §1

ELK4 = target: T6, ELK4 (Homo sapiens, UniProt P28324-2 1-405); details: protein: recombinant; tags: N-terminal GST; dsDNA, one strand shown
T6 sequence: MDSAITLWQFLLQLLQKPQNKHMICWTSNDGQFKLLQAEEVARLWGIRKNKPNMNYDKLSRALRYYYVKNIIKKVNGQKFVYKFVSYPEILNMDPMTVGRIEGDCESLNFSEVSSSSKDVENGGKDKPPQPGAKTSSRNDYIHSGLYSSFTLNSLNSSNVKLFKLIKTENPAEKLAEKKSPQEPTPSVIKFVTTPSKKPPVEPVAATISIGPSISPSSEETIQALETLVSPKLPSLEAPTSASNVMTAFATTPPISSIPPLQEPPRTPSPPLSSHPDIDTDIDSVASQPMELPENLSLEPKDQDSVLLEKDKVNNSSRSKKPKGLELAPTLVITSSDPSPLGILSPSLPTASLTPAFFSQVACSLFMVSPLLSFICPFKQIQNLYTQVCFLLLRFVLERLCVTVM
Summary of the method: as §1

ELF3 = target: T7, ELF3 (Homo sapiens, UniProt P78545 1-371); details: protein: recombinant; tags: N-terminal GST; dsDNA, one strand shown
T7 sequence: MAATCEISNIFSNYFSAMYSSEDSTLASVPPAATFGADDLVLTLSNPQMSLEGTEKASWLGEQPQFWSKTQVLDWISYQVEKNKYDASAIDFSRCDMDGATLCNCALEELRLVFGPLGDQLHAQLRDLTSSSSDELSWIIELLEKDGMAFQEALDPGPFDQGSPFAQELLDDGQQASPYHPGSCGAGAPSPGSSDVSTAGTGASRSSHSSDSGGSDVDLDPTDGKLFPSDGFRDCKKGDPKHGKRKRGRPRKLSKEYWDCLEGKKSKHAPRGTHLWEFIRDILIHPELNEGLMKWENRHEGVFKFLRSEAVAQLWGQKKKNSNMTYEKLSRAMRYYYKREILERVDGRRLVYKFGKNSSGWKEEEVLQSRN
Summary of the method: as §1

CRX = CRX (Homo sapiens, UniProt O43186 1-299); details: protein: recombinant; tags: N-terminal GST; dsDNA, one strand shown
CRX, sequence (O43186 whole entry): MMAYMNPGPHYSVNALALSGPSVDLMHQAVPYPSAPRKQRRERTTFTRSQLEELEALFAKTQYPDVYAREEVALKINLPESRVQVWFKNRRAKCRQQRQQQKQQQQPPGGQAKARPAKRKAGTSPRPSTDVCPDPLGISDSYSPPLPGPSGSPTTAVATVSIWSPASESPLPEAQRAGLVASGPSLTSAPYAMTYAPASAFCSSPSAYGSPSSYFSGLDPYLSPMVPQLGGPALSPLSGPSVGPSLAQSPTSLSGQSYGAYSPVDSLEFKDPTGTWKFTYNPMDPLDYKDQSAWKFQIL
Summary of the method: as §1

ETV1 = ETV1 (Homo sapiens, UniProt P50549 1-477); details: protein: recombinant; tags: N-terminal GST; dsDNA, one strand shown
ETV1, sequence (P50549 whole entry): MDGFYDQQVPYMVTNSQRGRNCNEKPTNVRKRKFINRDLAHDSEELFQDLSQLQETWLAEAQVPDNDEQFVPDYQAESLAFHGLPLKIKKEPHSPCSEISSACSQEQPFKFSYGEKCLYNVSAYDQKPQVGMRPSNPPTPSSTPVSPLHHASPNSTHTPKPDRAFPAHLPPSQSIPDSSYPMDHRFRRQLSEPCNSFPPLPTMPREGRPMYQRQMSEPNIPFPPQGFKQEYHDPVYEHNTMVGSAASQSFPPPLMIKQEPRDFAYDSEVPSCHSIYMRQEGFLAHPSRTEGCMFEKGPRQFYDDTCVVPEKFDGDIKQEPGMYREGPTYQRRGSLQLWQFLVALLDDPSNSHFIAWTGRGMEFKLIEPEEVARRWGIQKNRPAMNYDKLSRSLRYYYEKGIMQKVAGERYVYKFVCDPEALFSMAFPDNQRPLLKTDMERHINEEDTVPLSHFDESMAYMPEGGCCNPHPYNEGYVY
Summary of the method: as §1

ERG = target: T8, ERG (Homo sapiens, UniProt P11308 1-479); details: protein: recombinant; tags: N-terminal GST; dsDNA, one strand shown
T8 sequence: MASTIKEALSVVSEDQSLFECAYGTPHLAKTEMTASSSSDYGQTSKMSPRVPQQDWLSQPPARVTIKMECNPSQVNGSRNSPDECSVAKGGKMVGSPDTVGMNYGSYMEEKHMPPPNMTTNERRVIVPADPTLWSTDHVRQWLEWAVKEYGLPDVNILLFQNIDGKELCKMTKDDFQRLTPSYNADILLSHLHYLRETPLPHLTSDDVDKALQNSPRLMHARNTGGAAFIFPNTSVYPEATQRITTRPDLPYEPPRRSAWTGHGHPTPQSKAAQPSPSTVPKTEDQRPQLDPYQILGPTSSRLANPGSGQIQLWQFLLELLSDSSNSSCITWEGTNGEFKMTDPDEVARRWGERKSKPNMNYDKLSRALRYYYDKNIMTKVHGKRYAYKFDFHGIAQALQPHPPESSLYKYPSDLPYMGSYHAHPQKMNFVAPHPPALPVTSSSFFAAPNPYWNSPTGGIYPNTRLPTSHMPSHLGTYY
Summary of the method: as §1

ELK3 = target: T9, ELK3 (Homo sapiens, UniProt P41970 1-407); details: protein: recombinant; tags: N-terminal GST; dsDNA, one strand shown
T9 sequence: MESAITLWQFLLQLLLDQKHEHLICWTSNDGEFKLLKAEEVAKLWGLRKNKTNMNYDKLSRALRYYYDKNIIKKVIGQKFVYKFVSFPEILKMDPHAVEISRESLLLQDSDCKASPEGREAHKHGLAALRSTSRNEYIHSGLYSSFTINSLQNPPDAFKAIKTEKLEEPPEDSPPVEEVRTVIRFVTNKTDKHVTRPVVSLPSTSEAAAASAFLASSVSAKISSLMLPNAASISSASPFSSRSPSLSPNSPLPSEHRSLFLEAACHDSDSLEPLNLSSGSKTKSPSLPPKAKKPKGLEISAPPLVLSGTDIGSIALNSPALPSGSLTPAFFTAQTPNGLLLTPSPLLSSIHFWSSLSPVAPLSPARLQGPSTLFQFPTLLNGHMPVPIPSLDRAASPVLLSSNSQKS
Summary of the method: as §1

ELF4 = ELF4 (Homo sapiens, UniProt Q99607 1-663); details: protein: recombinant; tags: N-terminal GST; dsDNA, one strand shown
ELF4, sequence (Q99607 whole entry): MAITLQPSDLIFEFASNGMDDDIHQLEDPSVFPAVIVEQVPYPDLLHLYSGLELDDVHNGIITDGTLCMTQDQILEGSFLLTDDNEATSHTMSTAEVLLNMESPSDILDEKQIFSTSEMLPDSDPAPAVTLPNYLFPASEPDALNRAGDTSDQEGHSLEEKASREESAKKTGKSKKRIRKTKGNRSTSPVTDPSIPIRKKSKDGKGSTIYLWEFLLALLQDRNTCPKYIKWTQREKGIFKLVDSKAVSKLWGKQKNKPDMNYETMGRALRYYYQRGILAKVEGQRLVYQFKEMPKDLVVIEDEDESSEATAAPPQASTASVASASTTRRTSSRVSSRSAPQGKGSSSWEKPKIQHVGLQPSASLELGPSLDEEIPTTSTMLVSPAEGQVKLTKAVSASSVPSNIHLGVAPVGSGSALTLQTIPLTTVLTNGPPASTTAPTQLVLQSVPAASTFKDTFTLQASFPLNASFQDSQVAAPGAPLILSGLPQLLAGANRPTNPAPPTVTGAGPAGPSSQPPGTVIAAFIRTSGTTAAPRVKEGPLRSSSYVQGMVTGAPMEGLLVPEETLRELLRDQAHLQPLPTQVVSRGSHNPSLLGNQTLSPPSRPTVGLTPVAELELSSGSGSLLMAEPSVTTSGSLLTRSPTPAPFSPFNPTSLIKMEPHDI
Summary of the method: as §1

ETV2 = target: T10, ETV2 (Homo sapiens, UniProt O00321 1-342); details: protein: recombinant; tags: N-terminal GST; dsDNA, one strand shown
T10 sequence: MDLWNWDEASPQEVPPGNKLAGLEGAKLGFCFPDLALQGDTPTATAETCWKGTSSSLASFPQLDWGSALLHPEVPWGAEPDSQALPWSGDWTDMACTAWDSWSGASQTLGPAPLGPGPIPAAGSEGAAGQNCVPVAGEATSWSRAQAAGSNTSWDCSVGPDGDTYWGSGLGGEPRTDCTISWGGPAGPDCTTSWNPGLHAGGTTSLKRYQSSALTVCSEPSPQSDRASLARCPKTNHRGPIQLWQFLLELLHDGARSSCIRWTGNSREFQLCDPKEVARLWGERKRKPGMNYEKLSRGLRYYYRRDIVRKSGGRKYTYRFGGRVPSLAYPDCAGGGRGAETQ
Summary of the method: as §1

Row | Sequence | binding signal (FLI1) | binding signal (ELK1) | binding signal (GABPA) | binding signal (ELF1) | binding signal (SPIB) | binding signal (FEV) | binding signal (ETV5) | binding signal (HSF1) | binding signal (SPIC) | binding signal (ELK4) | binding signal (ELF3) | binding signal (CRX) | binding signal (ETV1) | binding signal (ERG) | binding signal (ELK3) | binding signal (ELF4) | binding signal (ETV2)
1 | AAAGCC | 1.05 fold enrichment (6-mer frequency, TF over GST control) | 1.05 fold enrichment (6-mer frequency, TF over GST control) | 1.04 fold enrichment (6-mer frequency, TF over GST control) | 1.08 fold enrichment (6-mer frequency, TF over GST control) | 1 fold enrichment (6-mer frequency, TF over GST control) | 1.03 fold enrichment (6-mer frequency, TF over GST control) | 1.02 fold enrichment (6-mer frequency, TF over GST control) | 1.14 fold enrichment (6-mer frequency, TF over GST control) | 1.14 fold enrichment (6-mer frequency, TF over GST control) | 1.02 fold enrichment (6-mer frequency, TF over GST control) | 1.01 fold enrichment (6-mer frequency, TF over GST control) | 1.42 fold enrichment (6-mer frequency, TF over GST control) | 1.03 fold enrichment (6-mer frequency, TF over GST control) | – | – | – | –
2 | TCTAGG | 1.12 fold enrichment (6-mer frequency, TF over GST control) | – | 1.1 fold enrichment (6-mer frequency, TF over GST control) | 1.05 fold enrichment (6-mer frequency, TF over GST control) | 1.11 fold enrichment (6-mer frequency, TF over GST control) | – | 1.05 fold enrichment (6-mer frequency, TF over GST control) | 1.7 fold enrichment (6-mer frequency, TF over GST control) | 1.24 fold enrichment (6-mer frequency, TF over GST control) | – | 1.07 fold enrichment (6-mer frequency, TF over GST control) | 1.27 fold enrichment (6-mer frequency, TF over GST control) | – | 1.02 fold enrichment (6-mer frequency, TF over GST control) | 1.07 fold enrichment (6-mer frequency, TF over GST control) | 1.13 fold enrichment (6-mer frequency, TF over GST control) | 1.11 fold enrichment (6-mer frequency, TF over GST control)
